From PubChem
BCLXL inh = inhibitors of human Bcl-xL, primary screen, biochemical, fluorescence polarization, HTS; Bcl-2-like protein 1 (Homo sapiens), Q07817; GST-Bcl-xL / FITC-Bim BH3 peptide fluorescence polarization; hit rate 0.7% among 320,000; AID 2129, 2009; inhibition, % at 10.9 µM;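 active = inhibition above the mean of all tested compounds plus 3 SD, cutoff set per campaign, cut at about 30% in these data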;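 note: 0% = DMSO wells and 100% = unlabeled Bim-BH3 peptide competitor; inhibitors lower millipolarization by displacing the labeled peptide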
Target sequence (Q07817 whole entry, looked up): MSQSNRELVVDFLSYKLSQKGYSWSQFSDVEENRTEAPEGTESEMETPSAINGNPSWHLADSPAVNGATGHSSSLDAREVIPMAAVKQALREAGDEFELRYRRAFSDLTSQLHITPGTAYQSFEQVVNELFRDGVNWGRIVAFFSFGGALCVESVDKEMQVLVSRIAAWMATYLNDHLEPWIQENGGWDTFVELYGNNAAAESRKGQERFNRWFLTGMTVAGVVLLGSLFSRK
Mcl1-Noxa inh = Mcl-1/Noxa binding inhibitors, primary screen, biochemical, TR-FRET, 1536-well. Induced myeloid leukemia cell differentiation protein Mcl-1 (Homo sapiens), Q07820. TR-FRET Mcl-1/Noxa peptide binding, 2 h. inhibition, % at 21.7 µM. hit rate 1.5% among 220,000. AID 1022, 2008;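 active = compounds that cut the protein-peptide binding signal by more than 50% relative to plate controls in a single-dose test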;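 note: His-tagged Mcl-1 with rhodamine Noxa BH3 peptide and terbium anti-His antibody; 0% = Mcl-1 plus Noxa peptide wells and 100% = peptide-only wells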
Target sequence (Q07820 whole entry, looked up): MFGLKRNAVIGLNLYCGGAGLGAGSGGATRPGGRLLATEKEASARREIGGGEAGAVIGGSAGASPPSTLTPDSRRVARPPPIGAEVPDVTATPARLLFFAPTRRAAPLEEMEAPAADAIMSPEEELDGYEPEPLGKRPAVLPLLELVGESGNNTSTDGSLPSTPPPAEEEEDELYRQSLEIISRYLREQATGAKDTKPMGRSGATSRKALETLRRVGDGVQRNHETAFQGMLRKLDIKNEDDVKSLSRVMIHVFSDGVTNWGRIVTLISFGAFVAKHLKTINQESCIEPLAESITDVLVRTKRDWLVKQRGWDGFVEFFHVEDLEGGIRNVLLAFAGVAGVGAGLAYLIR
Mcl1 Bid PPI = Mcl-1/Bid binding inhibitors, primary screen, biochemical, TR-FRET, 1536-well. Induced myeloid leukemia cell differentiation protein Mcl-1 (Homo sapiens), Q07820. TR-FRET Mcl-1/Bid-Dy647 peptide binding. inhibition, % at 21.7 µM. hit rate 0.97% among 220,000. AID 1021, 2008;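 active = compounds that cut the binding signal by more than half at the single screening dose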;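 note: His-tagged Mcl-1 with europium anti-His antibody binding Bid BH3 peptide; 0% = Mcl-1 plus peptide wells and 100% = peptide-only wells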
MCL1-BIM inh = inhibitors of MCL1 binding to BIM-BH3, primary screen, biochemical, fluorescence polarization. Induced myeloid leukemia cell differentiation protein Mcl-1 (Homo sapiens), Q07820. GST-MCL1 / FITC-Bim-BH3 fluorescence polarization. inhibition, % at 10.9 µM. hit rate 0.68% among 320,000;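 active = inhibition above the mean inhibition of all tested compounds plus 3 SD, set per campaign, cut at about 40% in these data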;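 note: 0% = DMSO wells and 100% = unlabeled Bim-BH3 peptide control; higher means more loss of mP so more displacement of Bim peptide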
GLD-1 TGE inh = GLD-1/TGE RNA complex disruptors, primary screen, biochemical, fluorescence polarization. Female germline-specific tumor suppressor gld-1 (Caenorhabditis elegans), Q17339. purified GLD-1 + fluorescein TGE RNA. inhibition, % at 5.96 µM. hit rate 0.44% among 320,000. AID 2280, 2010;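 active = percent inhibition above a per-plate cutoff, the plate mean of test compounds plus 3 SD, cut at about 30% in these data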;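 note: 0% = DMSO wells with GLD-1 and probe and 100% = wells lacking GLD-1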
Mcl-1 Bim block = inhibitors of Bim peptide binding to Mcl-1, primary screen, biochemical, bead-based flow cytometry, multiplex. hit rate 0.1% among 190,000. Bim peptide-Mcl-1 binding. AID 1009, 2008. Induced myeloid leukemia cell differentiation protein Mcl-1 (Homo sapiens), Q07820. inhibition, % at 10 µM; in the data active = inhibition above about 40%;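 note: 0% = no compound tracer wells and 100% = peptide blocker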
Bcl-xL conf = Bcl-xL inhibitors blocking Bim BH3 binding, confirmation, counter-screen for MCL1 inhibitor project, biochemical, fluorescence polarization; AID 2166, 2009; inhibition, % at 10.9 µM; hit rate 54% among 1,700; shares compounds with MCL1-BIM inh; GST-Bcl-xL / FITC-Bim BH3 peptide FP binding;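 active = inhibition above a cutoff equal to the mean inhibition of all tested compounds plus 3 SD, cut at about 30% in these data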;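 note: 0% = DMSO wells and 100% = unlabeled Bim BH3 control peptide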
MCL1 inh confirm = inhibitors of MCL1 binding to BIM-BH3, confirmation, biochemical, fluorescence polarization, triplicate | shares compounds with MCL1-BIM inh | GST-MCL1 / FITC-Bim-BH3 fluorescence polarization | inhibition, % at 10.9 µM | hit rate 61% among 1,700 | AID 2168, 2009;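 active = inhibition above the average of all tested compounds plus 3 SD, cut at about 40% in these data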;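 note: 0% = DMSO wells and 100% = unlabeled Bim-BH3 control peptide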
* hit, by the source's call. This is a sample that favours compounds with a hit; in the whole collection about 2.3% have one here.

Screening CN1CC=C2C(C#N)=C(N)C(C#N)(C#N)[C@H](c3ccoc3)[C@H]2C1 returned BCLXL inh 146*, Mcl1-Noxa inh 1, Mcl1 Bid PPI -69, MCL1-BIM inh 175*, GLD-1 TGE inh 99*, Mcl-1 Bim block 2, Bcl-xL conf 111* and MCL1 inh confirm active.
CC1(C)CC(NC(=O)c2ccc(Cl)c(S(=O)(=O)N(Cc3ccccc3)c3ccccc3)c2)CC(C)(C)N1 was read as BCLXL inh 2, MCL1-BIM inh 0 and GLD-1 TGE inh 0.
Cc1ccc(S(=O)(=O)NNC(=O)c2ccccc2O)cc1 was read as BCLXL inh 16, Mcl1-Noxa inh 30, Mcl1 Bid PPI -46, MCL1-BIM inh 44*, GLD-1 TGE inh 0, Mcl-1 Bim block -1, Bcl-xL conf 12 and MCL1 inh confirm 29.
`COc1ccc2nc(SCC(=O)Nc3ccc(S(=O)(=O)N4CCCC4)cc3)c(C#N)cc2c1` gave BCLXL inh -14, Mcl1-Noxa inh -240, Mcl1 Bid PPI -30, MCL1-BIM inh -16, GLD-1 TGE inh -45 and Mcl-1 Bim block 0.
Screening COc1ccc(C(=O)N2CCC2)cc1S(=O)(=O)NCc1ccc(Cl)cc1 returned GLD-1 TGE inh 5.
COc1ccccc1CNC(=O)CN1C(=O)c2cccc(N)c2C1=O was read as BCLXL inh 93*, MCL1-BIM inh 107*, GLD-1 TGE inh 103*, Bcl-xL conf 43* and MCL1 inh confirm 54*.
`Cc1cccc(C(=O)N2CCc3cc(-c4nc(NC(=O)CN5CCCC5)sc4C)ccc32)c1` gave BCLXL inh 1, MCL1-BIM inh 5 and GLD-1 TGE inh 1.
CN1CCN(C(c2ccc(Cl)cc2)c2cc(Cl)c3cccnc3c2O)CC1 (stereo unspecified) was read as BCLXL inh 18, MCL1-BIM inh 43*, GLD-1 TGE inh 8, Bcl-xL conf 36* and MCL1 inh confirm 95*.
For NC(=S)Nc1cccc2cc3ccccc3cc12 the results were BCLXL inh 57*, Mcl1-Noxa inh 31, Mcl1 Bid PPI -62, MCL1-BIM inh 53*, GLD-1 TGE inh 15, Mcl-1 Bim block 6, Bcl-xL conf 81* and MCL1 inh confirm 95*.
CN1CC=C2C(C#N)=C(N)C(C#N)(C#N)C(c3cccc(Cl)c3Cl)C2C1 (stereo unspecified) was read as BCLXL inh 83*, Mcl1-Noxa inh 9, Mcl1 Bid PPI -15, MCL1-BIM inh 88*, GLD-1 TGE inh 68*, Mcl-1 Bim block 0, Bcl-xL conf 56* and MCL1 inh confirm 61*.
For COC(=O)c1cc2ccc(OC)cc2c2cc(OC)c(OC)cc12 the results were GLD-1 TGE inh -1.
For C=C(C)c1cccc(C(C)(C)NC(=O)Nc2ccc(OC)nc2)c1 the results were BCLXL inh 82*, MCL1-BIM inh 91*, GLD-1 TGE inh 83*, Bcl-xL conf 57* and MCL1 inh confirm 73*.
CC1CCN(CCCCOc2ccc([N+](=O)[O-])cc2)CC1 was read as BCLXL inh 0, Mcl1-Noxa inh 9, Mcl1 Bid PPI 10, MCL1-BIM inh -3, GLD-1 TGE inh 1 and Mcl-1 Bim block -3.
Cc1c(C(=O)c2ccc(F)cc2F)c2ccccn2c1CCC#N was read as BCLXL inh 100*, MCL1-BIM inh 117*, GLD-1 TGE inh 90*, Bcl-xL conf 5 and MCL1 inh confirm 6.
Screening O=C(O)CN1C(=O)/C(=C\c2cc(Br)ccc2OCc2ccc([N+](=O)[O-])cc2)SC1=S returned BCLXL inh 28, MCL1-BIM inh 72*, GLD-1 TGE inh -1, Bcl-xL conf 37* and MCL1 inh confirm 61*.
For COc1cccc(F)c1C(=O)NC(=O)Nc1ccc2nc(C)oc2c1 the results were BCLXL inh 119*, Mcl1-Noxa inh 23, Mcl1 Bid PPI -45, MCL1-BIM inh 119*, GLD-1 TGE inh 91*, Bcl-xL conf 54* and MCL1 inh confirm 40.
For COC(=O)C1=C(C)NC(=O)/C1=C\N(C)C the results were BCLXL inh 91*, Mcl1-Noxa inh 13, Mcl1 Bid PPI -44, MCL1-BIM inh 105*, GLD-1 TGE inh 68*, Mcl-1 Bim block 0, Bcl-xL conf 8 and MCL1 inh confirm 8.
`Cc1ccc(C)c(NC(=O)CN(C)C(=O)COc2cccc3c2OC(C)(C)C3)c1` gave BCLXL inh -12, MCL1-BIM inh -17 and GLD-1 TGE inh 1.
`CCOC(=O)[C@H]1[C@H]2COc3cc(OC)ccc3[C@@H]2N2C(=O)[C@@H](CO)NC(=O)[C@@]12C` gave GLD-1 TGE inh 4.
For CC(C)CCOCC1CC2(CC(C)(c3csc(N)n3)OC2=O)C(=O)O1 (stereo unspecified) the results were BCLXL inh -7, Mcl1-Noxa inh -66, Mcl1 Bid PPI -21, MCL1-BIM inh 168*, GLD-1 TGE inh 2, Mcl-1 Bim block -7, Bcl-xL conf 3 and MCL1 inh confirm -4.
Screening Cc1ccc(C)c(N(CC(=O)NC2CCCCC2)C(=O)CNC(=O)c2ccco2)c1 returned BCLXL inh 1, MCL1-BIM inh 8 and GLD-1 TGE inh 5.
O=C(O)Cn1c(-c2cscn2)nc2ccccc21 was read as BCLXL inh 3, Mcl1-Noxa inh 9, Mcl1 Bid PPI -2, MCL1-BIM inh 11, GLD-1 TGE inh -2 and Mcl-1 Bim block 0.
